{"source": "PubChem BioAssay AID588405", "about": "(Sanford-Burnham Center for Chemical Genomics, 2011)", "note": "Several values for one entry are separate records, joined by “and”; a condition that tells them apart may be missing. Equal entries are not always repeated. The whole screen tested about 360,000 compounds, of which about 6,200 (1.7%) were called active.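 How the source made its calls: active means inhibition of at least 50% at 20 µM; inactive means the rest.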 Many of the other results were omitted from the sample, so actives are more common in it than they were. Where a structure was tested more than once in an assay, its records may differ in their call."}
{"experiment": "inhibition of PEG-3 promoter activity – cell-based, HeLa, luciferase luminescence, primary screen (AID 588405)", "conditions": "HeLa PEG-Prom luciferase reporter, overnight, at 20 µM, stronger effect = higher value"}
{"smiles": "CCn1c(=S)[nH]c2sc3c(c2c1=O)CCCCC3", "inhibition": "-19.3% (inactive)"}
{"smiles": "CC1(C(=O)Nc2cccc3cccnc23)CCN1C(=O)CCC1CCCC1", "note": "(stereo not given)", "inhibition": "10.3% (inactive)"}
{"smiles": "CCc1nc2c(OCc3ccccc3)cccn2c1N(C)C(=O)c1ccco1", "inhibition": "11.6% (inactive)"}
{"smiles": "CN(Cc1cccs1)C(=O)CN1C(=O)c2ccccc2S1(=O)=O", "inhibition": "-42.7% (inactive)"}
{"smiles": "S=c1nc2ccccc2c2nc(-c3cccnc3)[nH]n12", "inhibition": "-35.9% (inactive)"}
{"smiles": "Cc1sc2ncn(CC(=O)NCCCC(=O)N(C)Cc3ccccc3)c(=O)c2c1C", "inhibition": "8.27% (inactive)"}
{"smiles": "CC(=O)Nc1ccc(C=Cc2ccc([N+](=O)[O-])cc2)cc1", "inhibition": "-310% (inactive)"}
{"smiles": "CC(=O)C12CC(C)=C(C)CC1CC1C3CCC4=CC(=O)CCC4(C)C3CCC12C", "note": "(stereo not given)", "inhibition": "14% (inactive)"}
{"smiles": "COc1ccc(C(=O)O/N=C(\\N)Cc2ccc(Cl)cc2Cl)cc1OC", "inhibition": "110% (active)"}
{"smiles": "CCCOc1ccc(C(=O)C(CCC(CNCC)C(=O)c2ccc(OCCC)cc2)CNCC)cc1", "note": "(stereo not given)", "inhibition": "116% (active)"}
{"smiles": "CC(=O)Nc1ccc(C=CC(=O)c2ccc([N+](=O)[O-])cc2)cc1", "inhibition": "4.26% (inactive)"}
{"smiles": "Cn1cncc1C#Cc1c(-c2ccsc2)sc2ccccc12", "inhibition": "44.3% (inactive)"}
{"smiles": "Cc1cccc(C)c1NC(=O)CN1CCN(c2ccc(F)cc2)CC1", "inhibition": "5.77% (inactive)"}
{"smiles": "O=C1/C(=C\\c2ccc([N+](=O)[O-])cc2)CS(=O)(=O)C/C1=C/c1ccc([N+](=O)[O-])cc1", "inhibition": "100% (active)"}
{"smiles": "CSc1ccc(C(=O)C2CCCN(C(=O)c3ccc(C)nc3)C2)cc1", "note": "(stereo not given)", "inhibition": "1.04% (inactive)"}
{"smiles": "COc1ccc(C(c2nnnn2C2CCCC2)N2CCN(C/C=C/c3ccccc3)CC2)cc1", "note": "(stereo not given)", "inhibition": "-2% (inactive)"}
{"smiles": "COc1cc(/C=C/C2=CC(C)(C)NC(=S)N2)cc(OC)c1OC", "inhibition": "4.8% (inactive)"}
{"smiles": "CCOc1ccc(-c2nc(N)ncc2-c2ccccc2OC)c(O)c1", "inhibition": "1.53% (inactive)"}
{"smiles": "OC[C@@H]1CN(Cc2ccc(F)cc2)C[C@H](n2cnc3c(NC4CCCC4)ncnc32)O1", "inhibition": "12.2% (inactive)"}
{"smiles": "CCOC(=O)c1cc(-c2sc(NC(=O)c3ccccc3)nc2C)n(Cc2ccccc2)n1", "inhibition": "-5.67% (inactive)"}
{"smiles": "COc1ccc(NC(=O)N(C)C[C@@H]2OCc3cn(nn3)CCCC(=O)N([C@H](C)CO)C[C@H]2C)c(OC)c1", "inhibition": "-5.47% (inactive)"}
{"smiles": "CC1(C(=O)NS(=O)(=O)c2cccc(F)c2)CCN1C(=O)c1cccc2ccccc12", "note": "(stereo not given)", "inhibition": "-0.5% (inactive)"}
{"smiles": "Cc1nc2c(OCc3ccc(Cl)cc3)cccn2c1N(C)Cc1cccs1", "inhibition": "6.73% (inactive)"}
{"smiles": "Cc1ccc(C)c(N2CCN(C(=O)CCCCCn3c(=S)[nH]c4ccc(N5CCOCC5)cc4c3=O)CC2)c1", "inhibition": "92.5% (active)"}
{"smiles": "O=C(/C=C/c1ccc(F)cc1)NC(=S)NNC(=O)c1cccnc1", "inhibition": "8.82% (inactive)"}
{"smiles": "COc1ccc(CCNC(=O)c2ccc(CS(=O)(=O)c3ccc(Br)cc3)o2)cc1OC", "inhibition": "32.6% (inactive)"}
{"smiles": "COc1cc(NC(=O)c2cncc(-c3ccc(C#N)cc3)c2)cc(C(=O)Nc2cccc(C(F)(F)F)c2)c1", "inhibition": "22% (inactive) and 56% (active)"}
{"smiles": "O=C(Nc1cnn(Cc2ccc(Cl)cc2)c1)C1CCCC1", "inhibition": "-29.5% (inactive)"}
{"smiles": "COc1cc(SC)ccc1C(=O)NNC(=O)C1COc2ccccc2O1", "note": "(stereo not given)", "inhibition": "-36.6% (inactive)"}
{"smiles": "CCOC(=O)C1(CCOc2ccccc2)CCN(Cc2ccc(C#CCCO)cc2)CC1", "inhibition": "15.7% (inactive)"}
{"smiles": "O=C(Nc1cccc2ccccc12)c1onc2c1CCCC2", "inhibition": "-211% (inactive)"}
{"smiles": "COc1ccc(Br)c(Cn2c(C)c(C(=O)NCc3cccs3)sc2=O)c1", "inhibition": "7.67% (inactive)"}
{"smiles": "CC(=O)N1CC(C)c2scc(C)[n+]2-c2ccccc21", "note": "(stereo not given)", "inhibition": "5.89% (inactive)"}
{"smiles": "Cc1cc(Br)cn2c(Cc3cccc(F)c3)c(-c3cccc(Br)c3)nc12", "inhibition": "33.6% (inactive)"}
{"smiles": "CC(=O)N(Cc1cc(=O)[nH]c2ccccc12)c1ccc(C)cc1C", "inhibition": "23.2% (inactive)"}
{"smiles": "CC(C)NC(=O)C1(C)CCCCCN1C(=O)c1ccc(-c2ccccc2)cc1", "note": "(stereo not given)", "inhibition": "-0.82% (inactive)"}
{"smiles": "Cc1c(CN2CCC(CO)(CCOc3ccccc3)CC2)[nH]c2ccc(Cl)cc12", "inhibition": "85.4% (active)"}
{"smiles": "CC(=O)Nc1ccc(-c2ccnc3c2CC(C(=O)NC(C)C)O3)cc1", "note": "(stereo not given)", "inhibition": "-1.44% (inactive)"}
{"smiles": "CCOc1ccc2nc(NC(=O)c3cc([N+](=O)[O-])ccc3N3CCOCC3)sc2c1", "inhibition": "61.8% (active)"}
{"smiles": "Cc1ccc(-n2c(SCC(=O)N/N=C/C=C/c3ccccc3[N+](=O)[O-])nc3ccccc3c2=O)cc1", "inhibition": "6.9% (inactive)"}
{"smiles": "COc1ccc(N2C(=O)CCC(C(=O)Nc3ccccn3)C2c2ccc(OC)c(OC)c2)cc1", "note": "(stereo not given)", "inhibition": "12.5% (inactive)"}
{"smiles": "CCOc1ncccc1C(=O)NNC(=O)c1cccc(S(=O)(=O)Nc2ccccc2OC)c1", "inhibition": "6.59% (inactive)"}
{"smiles": "O=C(Nc1cccc2cccnc12)c1ccc2sc([C@H]3C[C@H](O)[C@@H](CO)O3)nc2c1", "inhibition": "-70.4% (inactive)"}
{"smiles": "CCCC[C@@H]1CN=C(N)N1CCc1cc(C(F)(F)F)cc(C(F)(F)F)c1", "inhibition": "64.1% (active)"}
{"smiles": "O=C1NC(O)CCN1C1CC(O)C(CO)O1", "note": "(stereo not given)", "inhibition": "15.2% (inactive)"}
{"smiles": "CCCc1ccc(C(=O)COC(=O)CN2C(=O)NC3(CCCCC3C)C2=O)cc1", "note": "(stereo not given)", "inhibition": "-7.49% (inactive)"}
{"smiles": "Cc1ccc(CNC(=O)Nc2nnc([C@H]3C[C@H](O)[C@@H](CO)O3)s2)cc1", "inhibition": "-6.3% (inactive)"}
{"smiles": "Cc1ccsc1C(=O)OCC(=O)c1cc(C)n(CC2CCCO2)c1C", "note": "(stereo not given)", "inhibition": "55.9% (active)"}
{"smiles": "c1ccc(-n2cccc2)c(N2CCCCC2)c1", "inhibition": "2.67% (inactive)"}
{"smiles": "CCCNC(=O)C1(C)CCN1C(=O)C1(c2ccccc2)CC1", "note": "(stereo not given)", "inhibition": "8.72% (inactive)"}
{"smiles": "O=S(=O)(c1ccc2c(c1)OCCO2)N1CCc2ccccc21", "inhibition": "25.9% (inactive)"}
{"smiles": "O=C(Nc1ncccc1O)c1ccc(C(=O)c2ccccc2)cc1", "inhibition": "-204% (inactive)"}
{"smiles": "CC(C)(C)c1ccc(C(=O)NCC(=O)OCN2C(=O)c3ccccc3C2=O)cc1", "inhibition": "-11.7% (inactive)"}
{"smiles": "CCN1CCCC1CNC(=O)c1cc2c(=O)n(C)c3ccccc3c2n1C", "note": "(stereo not given)", "inhibition": "-10.3% (inactive)"}
{"smiles": "Cc1ccc(C)c(S(=O)(=O)N2CCN(c3ncnc4sccc34)CC2)c1", "inhibition": "58.5% (active)"}
{"smiles": "CCc1ccc(/C=N/NC(=O)c2ccc(OC3CCCC3)cc2)s1", "inhibition": "14.5% (inactive)"}
{"smiles": "CC(Oc1cc2oc(=O)c3c(c2cc1Cl)CCCC3)C(=O)NCc1ccncc1", "note": "(stereo not given)", "inhibition": "3.42% (inactive)"}
{"smiles": "COc1ccc(CN2CCCCC2C)cc1OC", "note": "(stereo not given)", "inhibition": "11.9% (inactive)"}
{"smiles": "COc1c(C)cc(C(O)c2ncc(-c3cccc(C(F)(F)F)c3)[nH]2)cc1C", "note": "(stereo not given)", "inhibition": "36.8% (inactive)"}
{"smiles": "CCc1ccc(OC2(C)CCN(CCOc3ccc(C)cc3)C2)cc1", "note": "(stereo not given)", "inhibition": "15.4% (inactive)"}
{"smiles": "COc1ccc(C(N)c2csc(NC(=O)Nc3cccc(C(F)(F)F)c3)n2)cc1", "note": "(stereo not given)", "inhibition": "96.6% (active)"}
{"smiles": "Brc1ccc2nc(-c3ccccc3)c(Cc3ccccc3)n2c1", "inhibition": "-51% (inactive)"}
{"smiles": "CCCCNC(=O)C(C)N(CCN(C)C)C(=O)CCCCCN1C(=O)NC(c2ccc(Cl)cc2)C(C(=O)OCc2ccccc2)=C1C", "note": "(stereo not given)", "inhibition": "91.8% (active)"}
{"smiles": "NC(c1csc(NC(=O)Nc2ccccc2Oc2ccccc2)n1)c1ccccc1Cl", "note": "(stereo not given)", "inhibition": "58.1% (active)"}
{"smiles": "COC(=O)c1ccc2nc(-c3ccc(OC)c(OC)c3)c(Cc3ccccc3)n2c1", "inhibition": "-21.6% (inactive)"}
{"smiles": "CCOc1cc(N2CCOCC2)c(OCC)cc1NC(=O)COC(=O)[C@H](Cc1c[nH]c2ccccc12)NC(C)=O", "inhibition": "22.9% (inactive)"}
{"smiles": "COc1ccccc1CCNC(=O)C1CCN(C(=O)/C=C/c2ccccc2)CC1", "inhibition": "-46.9% (inactive)"}
{"smiles": "Cc1ccc(-c2cn3cc(C)ccc3n2)cc1", "inhibition": "88.8% (active)"}
{"smiles": "CCc1nc2c(OCCOc3ccccc3)cccn2c1N(C)C(=O)c1ccc(OC)cc1", "inhibition": "11.8% (inactive)"}
{"smiles": "CCCC1=Nc2cc(C(=O)NCCN3CCCC3)ccc2Sc2ccccc21", "inhibition": "16.7% (inactive)"}
{"smiles": "CCCCc1ccc(S(=O)(=O)NC(=O)C2(C)CCN2C(=O)c2c(C)noc2C)cc1", "note": "(stereo not given)", "inhibition": "-14.9% (inactive)"}
{"smiles": "Cn1c(CCC(=O)Nc2ccccc2F)nnc1SCC(=O)Nc1ccccc1Cl", "inhibition": "3.9% (inactive)"}
{"smiles": "COc1ccc(-c2nc(N)ncc2-c2ccc(Cl)cc2)c(O)c1", "inhibition": "53.7% (active)"}
{"smiles": "Nc1cccc(-c2cncc(N3CCN(Cc4ccccn4)CC3)n2)c1", "inhibition": "-8.35% (inactive)"}
{"smiles": "CCNC(=O)C1(C)CCN(Cc2ccc(C(=O)OCC)o2)C1", "note": "(stereo not given)", "inhibition": "2.73% (inactive)"}
{"smiles": "COc1ccc(Cl)cc1C=CC=NNC(=O)c1ccncc1", "inhibition": "97% (active)"}
{"smiles": "CC(C)CNC(=O)C1(C)CCCN1C(=O)CSc1ccccc1", "note": "(stereo not given)", "inhibition": "-0.74% (inactive)"}
{"smiles": "COc1ccc(OC)c(NC(=O)c2sc3nc(C)cc(C)c3c2N)c1", "inhibition": "-12.4% (inactive)"}
{"smiles": "CCn1c(SCC(=O)Nc2ccc(C)cc2)nc2nc3c(cc2c1=O)CCCC3", "inhibition": "10.5% (inactive)"}
{"smiles": "CSc1ccc(CN2CCC2(C)C(=O)Nc2ccc(C)c(O)c2)cc1", "note": "(stereo not given)", "inhibition": "-4.73% (inactive)"}
{"smiles": "CC(=O)c1cccc(-c2cnc3c(NC=O)cc(-c4ccc(N5CCN(C)CC5)cc4)cn23)c1", "inhibition": "-143% (inactive)"}
{"smiles": "CNc1cncc(-c2cccc(C(=O)N3CCOCC3)c2)n1", "inhibition": "2.98% (inactive)"}
{"smiles": "CC1CCN(c2nc3c(c(=O)[nH]c(=O)n3C)n2CCCc2ccccc2)CC1", "inhibition": "-2.12% (inactive)"}
{"smiles": "CC1(C(=O)Nc2cccnc2)Cc2c(-c3ccccc3)ccnc2O1", "note": "(stereo not given)", "inhibition": "13.4% (inactive)"}
{"smiles": "CCNC(=S)NNC(=O)c1ccc2ncccc2c1", "inhibition": "-28.3% (inactive)"}
